8 molecules from PubChem BioAssay (NCI) can be followed below.

About 83,000 compounds went through this panel and 20% of them were active in at least one assay; those are over-represented in the sample as a whole.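 Interpretation: 100, growth as untreated; towards 0, rising growth inhibition; 0, no net growth; 0 to -100, cell death. Compounds scoring below 10 were considered active.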 Values without a mark were called inactive. Active and inactive are the calls of the source.

Some test systems named below: SK-MEL-2 melanoma; EKVX NSCLC; SN12C renal; UO-31 renal; TK-10 renal; ACHN renal; CAKI-1 renal; A498 renal; CCRF-CEM leukemia; MOLT-4 leukemia; SR leukemia; OVCAR-8 ovarian; OVCAR-5 ovarian; OVCAR-4 ovarian; SK-OV-3 ovarian; IGROV1 ovarian; OVCAR-3 ovarian; NCI/ADR-RES ovarian; HS 578T breast; RPMI-8226 leukemia.
Holding throughout (assay): NCI-60 one-dose screen, 48 h (100 = growth as untreated, 0 = no growth, -100 = all killed)
What all share (conditions): 10 µM unless noted

For `Cn1cc(-c2ccc3c(Nc4cccc(NC(=O)Nc5cccc(F)c5)c4)ncnc3c2)cn1`, the growth with SK-MEL-2 melanoma is 43.2%; in the assay on EKVX NSCLC it was 53%; in the assay with SN12C renal, 30.1%; in the assay with UO-31 renal, 23.7%; in the assay with TK-10 renal, 39.4%; with ACHN renal it was 15.2%. Moreover, the growth in the assay on CAKI-1 renal was 39.8%; in the assay on A498 renal it was 41.9%; in the assay with CCRF-CEM leukemia, 4.27% (active); in the assay with MOLT-4 leukemia it was 14.3%; with SR leukemia, 0.802% (active); with OVCAR-8 ovarian, 34.6%. In addition, the growth was 67.6% in the assay with OVCAR-5 ovarian; 67.6% in the assay with OVCAR-4 ovarian; 3.1% (active) with SK-OV-3 ovarian; 23.8% in the assay with IGROV1 ovarian; 44.7% in the assay on OVCAR-3 ovarian; 78% with NCI/ADR-RES ovarian.

On to `Cc1nc2c(c(-c3ccccc3)n1)Cc1c(ccc3ccccc13)O2`, for which the growth in the assay on SK-MEL-2 melanoma is 112%; in the assay on EKVX NSCLC, 128%; in the assay with SN12C renal it was 102%; in the assay on UO-31 renal, 69.8%; in the assay with TK-10 renal, 106%; in the assay with ACHN renal, 90.8%. Moreover, the growth is 109% with CAKI-1 renal; 79.1% in the assay with A498 renal; 96.5% in the assay with CCRF-CEM leukemia; 97% in the assay on MOLT-4 leukemia; 107% in the assay with SR leukemia; 95.1% with OVCAR-8 ovarian. Further, the growth is 93.1% in the assay with OVCAR-5 ovarian; 99.4% in the assay with OVCAR-4 ovarian; 96.4% with SK-OV-3 ovarian; 99.1% in the assay on OVCAR-3 ovarian; 83.3% with HS 578T breast; 98% in the assay on NCI/ADR-RES ovarian.

Turning to `COc1cc2nc3cc([N+](=O)[O-])ccc3c(NCCCNCCO)c2cc1OC`, the growth was -44.3% (active) in the assay on SK-MEL-2 melanoma; 7.46% (active) in the assay on EKVX NSCLC; -33.3% (active) in the assay on SN12C renal; 48.9% in the assay on UO-31 renal; -4.55% (active) in the assay on TK-10 renal; 2.87% (active) in the assay with ACHN renal. Besides, the growth with CAKI-1 renal is 55.5%; in the assay with CCRF-CEM leukemia, 0.0749% (active); in the assay on MOLT-4 leukemia it was 2.59% (active); in the assay on SR leukemia, -12.4% (active); in the assay with RPMI-8226 leukemia, -1.84% (active); with OVCAR-8 ovarian, -28.9% (active). For the same molecule, the growth in the assay with OVCAR-5 ovarian is -15.2% (active); in the assay on OVCAR-4 ovarian, -47.2% (active); in the assay with SK-OV-3 ovarian, -59% (active); in the assay with IGROV1 ovarian it was -29.9% (active); in the assay on OVCAR-3 ovarian, -44.6% (active); in the assay with HS 578T breast, -16.1% (active). Further, the growth with NCI/ADR-RES ovarian is 93.3%.

Regarding `CC(=O)Cc1nsc(NC(=O)c2cc(-c3cc(Cl)ccc3Cl)oc2C)n1`, the growth with SK-MEL-2 melanoma is 101%; with EKVX NSCLC, 98.4%; in the assay with SN12C renal, 101%; with UO-31 renal, 107%; with TK-10 renal it was 151%; in the assay with ACHN renal it was 106%. In addition, the growth in the assay with CAKI-1 renal was 98.9%; in the assay with CCRF-CEM leukemia, 108%; with MOLT-4 leukemia it was 101%; in the assay on SR leukemia, 98.5%; in the assay on RPMI-8226 leukemia, 100%; in the assay on OVCAR-8 ovarian, 102%. For the same molecule, the growth was 111% with OVCAR-5 ovarian; 113% with OVCAR-4 ovarian; 104% in the assay on SK-OV-3 ovarian; 109% in the assay with IGROV1 ovarian; 110% in the assay with OVCAR-3 ovarian; 106% in the assay with HS 578T breast. Further, in the assay with NCI/ADR-RES ovarian, the growth is 108%.

With `O=C1/C(=C/c2cccc(Br)c2)COc2ccc(O)c(O)c21`, the growth with SK-MEL-2 melanoma is -14.8% (active); in the assay with EKVX NSCLC it was 41.9%; in the assay with SN12C renal, -73.8% (active); in the assay on UO-31 renal, -100% (active); with TK-10 renal, 12%; in the assay on ACHN renal, -92.8% (active). In addition, the growth in the assay on CAKI-1 renal was -54.4% (active); in the assay with A498 renal, 112%; in the assay on CCRF-CEM leukemia, 4.21% (active); with MOLT-4 leukemia, 2.59% (active); in the assay on SR leukemia it was 13.6%; in the assay on OVCAR-8 ovarian, 3.75% (active). For the same molecule, the growth was -31.5% (active) in the assay on OVCAR-5 ovarian; 0.231% (active) with OVCAR-4 ovarian; 62.9% in the assay on SK-OV-3 ovarian; -78% (active) in the assay with OVCAR-3 ovarian; 13.5% with HS 578T breast; 7.25% (active) with NCI/ADR-RES ovarian.

Regarding `CC1=NN(c2cccc(Cl)c2)C(=O)/C1=C\C=C\c1ccccc1`, the growth was 74.6% in the assay with SK-MEL-2 melanoma; 87.1% with EKVX NSCLC; 0.408% (active) in the assay with SN12C renal; 69.7% in the assay on UO-31 renal; 44.8% in the assay on TK-10 renal; -51.3% (active) in the assay with ACHN renal. For the same molecule, the growth with CAKI-1 renal is 52.2%; in the assay on CCRF-CEM leukemia, 2.35% (active); in the assay with MOLT-4 leukemia it was 28.4%; with SR leukemia it was 10.6%; with RPMI-8226 leukemia it was 15.4%; in the assay on OVCAR-8 ovarian it was 0.373% (active). Also, the growth in the assay on OVCAR-5 ovarian was 144%; with OVCAR-4 ovarian, -10.4% (active); in the assay on SK-OV-3 ovarian it was 39.4%; in the assay with IGROV1 ovarian, 45.5%; in the assay with OVCAR-3 ovarian, 104%; in the assay on HS 578T breast it was 133%. In the assay on NCI/ADR-RES ovarian, the growth was -17.5% (active).

Consider `O=C(/C=C/c1cccc([N+](=O)[O-])c1)c1ccc(Nc2nc(Nc3ccc(F)cc3)nc(Nc3ccc(Cl)cc3)n2)cc1`, for which the growth in the assay on SK-MEL-2 melanoma is 70%; in the assay on EKVX NSCLC it was 79.5%; with SN12C renal, 88.3%; in the assay on UO-31 renal, 79.8%; in the assay with TK-10 renal, 141%; with ACHN renal, 92%. The growth in the assay with CAKI-1 renal is 91.4%; in the assay with CCRF-CEM leukemia, 43.6%; in the assay with MOLT-4 leukemia it was 3.89% (active); in the assay on SR leukemia, 8.59% (active); in the assay on RPMI-8226 leukemia, 32%; with OVCAR-8 ovarian it was 86.3%. The growth was 62.7% with OVCAR-5 ovarian; 97.3% in the assay on OVCAR-4 ovarian; 110% in the assay on SK-OV-3 ovarian; 84.4% in the assay on IGROV1 ovarian; 104% with OVCAR-3 ovarian; 106% with HS 578T breast. For the same molecule, the growth in the assay with NCI/ADR-RES ovarian is 83.9%.

As for `O=C(Nc1ncc(Cc2cc(C(F)(F)F)ccc2Cl)s1)C(=S)N1CCOCC1`, the growth in the assay with SK-MEL-2 melanoma is 104%; in the assay with EKVX NSCLC, 83%; in the assay with SN12C renal it was 96.2%; in the assay on UO-31 renal it was 69.5%; in the assay with TK-10 renal it was 88.5%; with ACHN renal it was 99.4%. Further, the growth in the assay with CAKI-1 renal is 67.1%; in the assay with A498 renal, 90.3%; in the assay on CCRF-CEM leukemia, 92.3%; with MOLT-4 leukemia, 93%; with SR leukemia it was 92.1%; in the assay with OVCAR-8 ovarian, 95.2%. Also, the growth with OVCAR-5 ovarian is 94.7%; in the assay with OVCAR-4 ovarian, 84.5%; in the assay with SK-OV-3 ovarian, 92%; in the assay with IGROV1 ovarian it was 84.3%; with OVCAR-3 ovarian it was 105%; with NCI/ADR-RES ovarian, 91.3%.
